Screening results (PubChem BioAssay)
Sampled rows, rich in hits. Any-hit rate of the full collection: about 2.4%.
D2 PAM-1: Beta-Arrestin HTS for Positive Allosteric Modulators of the Human D2 Dopamine Receptor: Potentiators; D(2) dopamine receptor (Homo sapiens), P14416; potentiation, % (test concentration not listed); DiscoveRx D2 beta-arrestin cells, luminescence, 90 min; 100% = 57 uM dopamine signal; 360,000 tested, 0.23% active; in the data active means potentiation above about 50%; inconclusive means mostly about 30% to 49%
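D2 cells co-treated with compound plus 50 nM dopamine (EC20) for 90 min at 37 deg C to detect potentiation. Beta-arrestin recruitment was read as enzyme-fragment luminescence after 1 h at ambient temperature. Full response was set by 57 uM dopamine.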
D2 ag-1: Beta-Arrestin HTS for Positive Allosteric Modulators of the Human D2 Dopamine Receptor: Agonists | 360,000 tested, 0.084% active | DiscoveRx PathHunter D2 beta-arrestin, luminescence, 90 min; 100% = 57 uM dopamine signal | activation, % (no concentration beside the values) | D(2) dopamine receptor (Homo sapiens), P14416; in the data active means activation above about 40%; inconclusive means between about 15% and that limit
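Agonist mode: compounds alone added to overnight-plated D2 PathHunter cells for 90 min at 37 C, with 57 uM final dopamine (EC100) defining full response. Beta-arrestin recruitment detected by chemiluminescent reagent, read after 1 h at ambient temperature.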
D2 PAM-2: HTS Assay for Positive Allosteric Modulators of the Human D2 Dopamine Receptor: Primary Screen for Potentiators. AID 485347, 2010. 340,000 tested, 0.34% active. HEK293 T-REx D2, calcium flux, EC20 dopamine potentiation. D(2) dopamine receptor (Homo sapiens), P14416. potentiation, % at 10 µM;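 active means potentiation over 3 SD above the plate norm, cut at about 30% in these data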
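Primary screen. Calcium kinetics in induced HEK293 T-REx D2 cells: compound pre-addition 180 s, EC20 dopamine, 180 s more.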
D2 ag-2: HTS Assay for Allosteric Agonists of the Human D2 Dopamine Receptor: Primary Screen for Agonists | HEK293 T-REx D2 cells, calcium flux agonist mode | activation, % at 2 µM | 340,000 tested, 0.53% active | AID 485358, 2010;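 active means activation over 3 SD above normal in the single-dose calcium agonist read, cut at about 30% in these data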
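Tetracycline-induced HEK293 Trex cells with D2 receptor force-coupled to calcium signaling, plated overnight at 30 C and loaded with no-wash calcium dye. Calcium flux read kinetically for 180 s after compound addition; responses flag agonists.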
D2 antag: HTS Assay for Allosteric Antagonists of the Human D2 Dopamine Receptor: Primary Screen for Antagonists. D(2) dopamine receptor (Homo sapiens), P14416. HEK293 TREx D2 cells, calcium flux, dopamine EC80. inhibition, % at 10 µM. 340,000 tested, 2% active. AID 485344, 2010; in the data active means inhibition above about 30%; inactive means below that, where a call was filed
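HEK293 T-REx D2 cells, tet-induced, calcium dye no-wash. Cpd pintool add, 180 s kinetic, then EC80 DA, 180 s kinetic. Ca flux read.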
D3 arrestin ag: qHTS of D3 Dopamine Receptor Agonist: D3 Dopamine Receptor B-arrestin Agonist Confirmatory Assay | 2,300 tested, 4% active | Potency, µM (doses to about 76.9 µM), most hits filed as activators | DiscoveRx D3 beta-arrestin cells, luminescence, 90 min | shares compounds with D2 ag-2 | AID 720506, 2013; further: nearly all actives have a fitted effect of over 70% in size
Target sequence (P35462 whole entry, looked up): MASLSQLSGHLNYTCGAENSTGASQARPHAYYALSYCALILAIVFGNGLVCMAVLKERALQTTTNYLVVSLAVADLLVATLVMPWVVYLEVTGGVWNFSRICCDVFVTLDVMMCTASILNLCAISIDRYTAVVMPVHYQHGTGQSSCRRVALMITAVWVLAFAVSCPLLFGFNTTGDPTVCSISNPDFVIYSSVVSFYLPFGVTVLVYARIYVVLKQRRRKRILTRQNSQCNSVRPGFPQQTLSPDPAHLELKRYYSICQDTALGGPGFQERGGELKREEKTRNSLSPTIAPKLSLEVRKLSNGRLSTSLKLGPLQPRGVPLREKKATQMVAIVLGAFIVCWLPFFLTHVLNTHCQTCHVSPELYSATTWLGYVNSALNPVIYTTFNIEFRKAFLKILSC
D2 ag-3: qHTS of D3 Dopamine Receptor Agonist: D2 Dopamine Receptor B-arrestin Agonist Counterscreen. DiscoveRx PathHunter D2 beta-arrestin, luminescence, 90 min; response scale: percent relative to full dopamine signal. 2,300 tested, 5.9% active. shares compounds with D2 ag-2. Potency, µM (highest dose often 76.9 µM), usual class: activators; further: nearly all actives have a fitted effect of over 70% in size
Large screens that a line does not name were inactive (follow-up assays come after a bar, where shown). Unless noted, the call rests on the fitted dose curve; in most records, active means well fitted activation curve with a large enough effect; inconclusive means small, poorly fitted or top-dose-only effect; inactive means flat fitted curve, though single readings scatter.

COc1ccc(Nc2cc(C)c3cc(NC(=O)c4cc(OC)cc(OC)c4)ccc3n2)cc1	none (no result: D2 PAM-1, D2 ag-1, D2 antag)
CC1CN(CCn2cnc3c(N)ncnc32)CC(C)O1 (stereo unspecified)	D2 antag 46 | D3 arrestin ag inactive | D2 ag-3 inactive
Cn1cncc1C#Cc1ccc2cc(CCO)oc(=O)c2c1	none | D3 arrestin ag inactive | D2 ag-3 inactive
COc1ccc(-c2cn3cccnc3n2)cc1NC(=O)COc1ccccc1	none (no result: D2 PAM-1, D2 ag-1, D2 antag)
CSCCC(=O)N1CC[C@@H](N2CCN(c3ccccc3F)CC2)[C@H](O)C1	D2 antag 44.6 | D3 arrestin ag inactive | D2 ag-3 inconclusive
O=S(=O)(Nc1ccc(-c2cn3ccccc3n2)cc1)c1ccccc1	D2 antag 40.0 | D3 arrestin ag inactive | D2 ag-3 inactive
COc1ccc(-c2nc(CS(=O)CC(=O)NCc3ccco3)c(C)o2)cc1 (stereo unspecified)	none
C/C(=N\NC(=S)NC1CCCCC1)c1ccccc1	D2 ag-2 45, D2 antag 41 | D3 arrestin ag inactive | D2 ag-3 inactive
COc1ccc(-n2c(C)cc(C)c(C(C)=O)c2=S)cc1	D2 ag-2 53.5 | D3 arrestin ag inactive | D2 ag-3 inactive
O=C(NCC(c1ccco1)N1CCN(c2ccccc2)CC1)c1ccco1 (stereo unspecified)	D2 antag 40 | D3 arrestin ag inconclusive | D2 ag-3 inconclusive
COc1cc(CN2CCN(c3ncccn3)CC2)cc(OC)c1	D2 ag-1 56, D2 ag-2 88, D2 antag 87 | D3 arrestin ag inconclusive | D2 ag-3 2.8µM
O=C(CN1CCN(c2ccccc2)CC1)N1CCN(c2ccccc2)CC1	D2 ag-2 47.1 | D3 arrestin ag inconclusive | D2 ag-3 inactive
COc1cccc(NC(=O)Cn2c(=O)n(-c3ccc(C)cc3)c(=O)c3ccccc32)c1	none (no result: D2 PAM-1, D2 ag-1, D2 antag)
COc1ccccc1N1CCN(CCC(=O)Nc2ccc3c(c2)OCO3)CC1	D2 ag-2 55.1, D2 antag 79.7 | D3 arrestin ag inactive | D2 ag-3 inactive
COc1cc(-c2nnc(NC(=O)CCS(=O)(=O)c3ccccc3)o2)cc(OC)c1OC	D2 antag 41.2 | D3 arrestin ag inactive | D2 ag-3 inactive
O=C(NCC(c1ccco1)S(=O)(=O)c1cccs1)c1ccc(C(F)(F)F)cc1 (stereo unspecified)	none (no result: D2 PAM-1, D2 ag-1, D2 antag)
CN(n1cnc2ccccc2c1=O)S(C)(=O)=O	none (no result: D2 PAM-2, D2 ag-2, D2 antag)
CCOc1c(Cl)cc(C(=O)N(Cc2ccc(N(C)C)cc2)Cc2ccco2)cc1Cl	none (no result: D2 PAM-1, D2 ag-1, D2 antag)
Cc1ccc(CNC(=O)c2ccc(CS(=O)(=O)c3ccccc3C)o2)cc1	none
COc1ccc(-c2nn(CC(=O)Nc3ccc(Cl)c(Cl)c3)c(=O)c3ccccc23)cc1	D2 ag-2 53.6 | D3 arrestin ag inactive | D2 ag-3 inactive
Cc1cc(=O)n2nc(N3CCC(C(=O)NCCc4ccc(Cl)cc4)CC3)sc2n1	D2 ag-2 43 | D3 arrestin ag inactive | D2 ag-3 inactive
O=C1CCCc2[nH]c(=O)c(-c3nc(-c4cccc([N+](=O)[O-])c4)cs3)cc21	none (no result: D2 PAM-1, D2 ag-1, D2 antag)
CC(NC(=O)CN1C(=O)c2ccccc2C1=O)c1ccccc1 (stereo unspecified)	none (no result: D2 PAM-2, D2 ag-2, D2 antag)
OC(COCc1cccs1)CN1CCN(c2cccc(Cl)c2)CC1 (stereo unspecified)	D2 ag-1 inconclusive, D2 ag-2 67, D2 antag 43 | D3 arrestin ag inactive | D2 ag-3 inconclusive
Cc1coc2cc3oc(=O)c(CC(=O)NCc4ccccc4)c(C)c3cc12	none (no result: D2 PAM-1, D2 ag-1, D2 ag-2, D2 antag)
CCC(Nc1ccc(-c2nc(-c3cccnc3)no2)cc1[N+](=O)[O-])c1ccccc1 (stereo unspecified)	none (no result: D2 PAM-1, D2 ag-1, D2 antag)
CCCCCn1c(=O)c(C(=O)c2ccccc2)nc2ccccc21	none
Cc1nn(-c2ccccc2)c(Cl)c1C(=O)NNC(=O)c1ccncc1	none | D3 arrestin ag inactive | D2 ag-3 inactive
C=C(C)C1CC=C(CN2CCC(C(=O)OCC)CC2)CC1 (stereo unspecified)	D2 ag-2 60, D2 antag 72 | D3 arrestin ag inactive | D2 ag-3 inactive
CC(=O)N1CCc2cc(C(=O)CN3CCN(c4ccccc4F)CC3)ccc21	none
Cc1c(Cl)cccc1NC(=S)N1CCN(Cc2ccccc2)CC1	none
CN(CCNC(=O)C1CCC(=O)N(Cc2ccc(Cl)cc2)C1)CCc1ccccc1 (stereo unspecified)	D2 ag-2 44.5 | D3 arrestin ag inactive | D2 ag-3 inactive
CCN(C(=O)CSc1nc2ccccc2n1CC(=O)NCc1ccc(OC)cc1)c1ccccc1	none (no result: D2 PAM-1, D2 ag-1, D2 ag-2, D2 antag)
COc1cc(C(=O)N2CCN(c3ccc(Nc4ccccc4)nn3)CC2)cc(OC)c1OC	none (no result: D2 PAM-1, D2 ag-1, D2 antag)
O=C(Nc1cc(-c2ccc(Cl)cc2)no1)c1ccc(F)cc1	none (no result: D2 PAM-1, D2 ag-1, D2 ag-2, D2 antag)
N#C/C(=C\c1ccncc1)c1nc2ccccc2[nH]1	none
O=C(O)CCn1nnc(-c2cccs2)n1	none
COc1cc(C(=O)OCc2ccc(C)cc2)cc(NC(=O)c2cccs2)c1OC	D2 antag 38 | D3 arrestin ag inactive | D2 ag-3 inactive
CC(C)c1ccc(Cc2cn3cc(-c4cc5ccccc5oc4=O)nc3s2)cc1	none (no result: D2 PAM-1, D2 ag-1, D2 antag)
COc1ccc(/C=N/NC(=O)c2cc(-c3ccccc3OC)nc3ccccc23)cc1COC(C)=O	none
CCOC(=O)C1CCN(CC(O)COc2ccc(C(=O)CC)cc2)CC1 (stereo unspecified)	D2 ag-1 inconclusive, D2 ag-2 79.0, D2 antag 55.6 | D3 arrestin ag inactive | D2 ag-3 inconclusive
